The text below walks through data of PubChem BioAssay AID1645855 (Buhrlage Lab, Dana-Farber Cancer Institute and Novartis …, 2021).

Hit rate of the full screen: of about 47,000 compounds, about 3,100 (6.6%) were called active. For the sample, actives were picked, then their nearest neighbours and some compounds at random. A number with no mark means an inactive call. Rule as the data show it: active = inhibition above about 30%; inactive = the rest.

The target in this experiment is Ubiquitin carboxyl-terminal hydrolase 17-like protein 5 (Homo sapiens) (UniProt A8MUK1). The experiment in a line: blocks human USP17 ubiquitin-rhodamine cleavage (AID 1645855). Particulars: purified USP17, Ub-rhodamine cleavage fluorescence, 3 h; at 50 µM; stronger effect = higher value.
Sequence of Ubiquitin carboxyl-terminal hydrolase 17-like protein 5 (Homo sapiens) (A8MUK1 whole entry, looked up): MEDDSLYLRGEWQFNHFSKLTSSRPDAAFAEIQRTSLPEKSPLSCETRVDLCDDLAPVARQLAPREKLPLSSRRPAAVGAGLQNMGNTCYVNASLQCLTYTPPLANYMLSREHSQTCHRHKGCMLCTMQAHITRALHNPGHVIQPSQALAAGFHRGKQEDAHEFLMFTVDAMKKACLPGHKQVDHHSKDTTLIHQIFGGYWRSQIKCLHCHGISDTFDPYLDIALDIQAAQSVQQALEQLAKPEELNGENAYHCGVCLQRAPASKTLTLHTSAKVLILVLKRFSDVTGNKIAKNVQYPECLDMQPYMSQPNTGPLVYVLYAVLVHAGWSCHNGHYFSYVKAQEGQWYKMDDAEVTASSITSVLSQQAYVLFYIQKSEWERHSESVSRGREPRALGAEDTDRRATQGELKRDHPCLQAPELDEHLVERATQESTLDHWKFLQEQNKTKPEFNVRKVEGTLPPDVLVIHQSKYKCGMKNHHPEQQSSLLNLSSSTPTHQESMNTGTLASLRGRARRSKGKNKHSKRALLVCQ
Take `O=C(c1ncccn1)N1CCCC1c1ncc(Cc2ccccc2Cl)o1` (configuration not stated): the inhibition (in general, the change of the read-out against control, counted positive when it falls) is 0.408%.
The same measure for `CC1CCN(S(=O)(=O)c2cccn(CC(=O)Nc3ccc(F)cc3)c2=O)CC1`: -5.61%; for `O=C(COc1ccc2ccccc2c1)NCc1nnnn1-c1ccc(Cl)cc1`: 49.4% (active); for `Cc1noc(C)c1CC(=O)Nc1cccc(-c2nc3ccccc3[nH]2)c1`: 0.008%.
To `O=C(NCc1ccco1)c1ccc2c(=O)nc3c(-c4ccc(F)cc4)n[nH]n3c2c1` belongs 11.8%; to `CC(C)=CCC(O)C1=CC(=O)c2c(O)ccc(O)c2C1=O` (configuration not stated), 95.2% (active).
To `Cc1nc(Nc2ncccn2)cc(C2CCCN2S(C)(=O)=O)n1` (configuration not stated) belongs 0.142%; to `O=C(CCc1nnc2ccc(N3CCCC3)nn12)NCc1ccc(F)cc1`, 11.5%; to `Cc1nc(-c2cccc(S(=O)(=O)Nc3ccccc3C)c2)no1`, -1.13%.
Turning to `COc1ccc(-c2noc(CNC(=O)CCc3ccccc3)n2)cc1OC`, the inhibition was 8.5%.
For the compound `CCOc1ccccc1NC(=O)COc1cccc2c1OC(C)(C)C2`, the inhibition was 8.61%.
As to `COc1ccccc1C(=O)Nc1cccc(Oc2ccccc2)c1`, the inhibition is 12.6%.
To `Cn1cnnc1SCC(=O)Nc1ccc(N2CCOCC2)c(Cl)c1` belongs -11.6%; to `Nn1c(SCC(=O)Nc2ccccc2F)nnc1-c1n[nH]c2c1CCC2`, 41.7% (active).
To `O=c1[nH]c(-c2ccncc2)nc2c1CCN(Cc1cn[nH]c1-c1ccc(Cl)cc1)C2` belongs -0.0464%; to `CC1=C(c2ccc(Cl)cc2)S(=O)(=O)NC1=NCC(=O)NC1CCCC1`, 20.9%; to `CC(Oc1ccccc1)C(=O)Nc1ccc(-c2cn3cccnc3n2)cc1` (configuration not stated), 41.4% (active).
Regarding `O=C(Cn1cccc(S(=O)(=O)N2CCCC2)c1=O)Nc1ccccc1`, the inhibition was -38%.
To `CCOc1ccc2c(c1)c(=O)c(C(=O)c1ccccc1)cn2CC(=O)Nc1ccc(OC)cc1` belongs -0.53%.
The same measure for `O=C1CNC(=O)N1CC(O)Cn1c2ccc(Br)cc2c2cc(Br)ccc21` (configuration not stated): 40.1% (active); for `CC(=O)O[C@H]1CC[C@]2(C)[C@H]3Cc4c(cc(-c5cccnc5)oc4=O)O[C@]3(C)CC[C@H]2C1(C)C`: 1.11%.
Consider `CCN1C[C@@]23CN(C(=O)c4ccc(OC)cc4)C[C@@H](C[C@@H]2S1(=O)=O)O3`, for which the inhibition is 0.859%.
In the case of `O=S(=O)(Nc1ccc(Cc2ccncc2)cc1)c1ccc2c(c1)OCCO2`, the inhibition is 3.72%.
To `CCc1nc2ccc(C(=O)Nc3nc(-c4ccc5c(c4)CCN5C(=O)c4ccccc4C)c(C)s3)cc2nc1CC` belongs -14.3%; to `CC1(C)Cc2cccc(OCC(=O)NCC(F)(F)F)c2O1`, 4.4%.
Take `CCCC(=O)Nc1nc2ccc(CCC(=O)NCc3ccc(F)cc3)cc2s1`: the inhibition was 65.3% (active).
As for `CC(C)n1ncc2[nH]c(C3CCCN(C(=O)Nc4ccc(F)cc4)C3)nc21` (configuration not stated), the inhibition is -4.82%.
